Source: PubChem BioAssay
The list is not random: actives were taken first. Their share in the collection is about 2.9%.
KLK7 zymogen act: activators of human kallikrein-7 zymogen. P49862. purified proKLK7, EDANS-DABCYL substrate fluorescence; 100% is mature enzyme control, 0% vehicle. activation, % at 7 µM. 0.9% of 370,000 active;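 active means activation above the mean of all tested compounds plus 3 SD, computed per campaign excluding outliers beyond control limits, cut at about 13% in these data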
Target sequence (P49862 whole entry, looked up): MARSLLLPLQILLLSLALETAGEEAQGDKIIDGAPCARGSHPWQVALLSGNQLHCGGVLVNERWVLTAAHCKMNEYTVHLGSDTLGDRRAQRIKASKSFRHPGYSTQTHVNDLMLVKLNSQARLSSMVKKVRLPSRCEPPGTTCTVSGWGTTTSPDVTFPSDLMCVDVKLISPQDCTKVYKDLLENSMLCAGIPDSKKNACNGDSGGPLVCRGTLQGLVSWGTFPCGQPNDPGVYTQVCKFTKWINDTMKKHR
FAS TE block: inhibitors of human fatty acid synthase thioesterase domain | P49327 | recombinant FAS-TE, OMFH fluorogenic substrate, fluorescence endpoint | inhibition, % at 15 µM | 0.67% of 360,000 active;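 active means compounds whose normalised, plate-corrected inhibition of enzyme fluorescence in the single-dose primary screen is 50% or more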;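 further: 0% = DMSO with enzyme and 100% = substrate without enzyme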
SMARCA2 act: activators of SMARCA2 function | activation, % at 9.1 µM | MG213 cells, MMTV-luciferase reporter, dexamethasone, overnight | 1% of 370,000 active; in the data active means activation above about 7.8%;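 further: 0% = vehicle wells and 100% = reference activator wells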
FXN GAA850 act: increases GAA850 frataxin promoter reporter activity | 0.56% of 360,000 active | HEK293 lucGAA850 FXN promoter luciferase reporter, 24 h; percent of 10 µM SAHA response | activation, % at 6 µM;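 active means activation above the average of all compounds screened plus 3 SD, cutoff fixed separately per campaign, cut at about 7.5% in these data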;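 further: 0% = DMSO wells and 100% = 10 µM SAHA wells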
* hit, by the source's call.

COCCN(C(=O)CCC(=O)Nc1cc(C)on1)C(C(=O)NC(C)(C)C)c1ccccc1Cl (centres undefined) was read as KLK7 zymogen act 0, FAS TE block 0, SMARCA2 act 7.8* and FXN GAA850 act -1.
C=CCOc1c(/C=N\NC(N)=O)cccc1OC was read as KLK7 zymogen act 0, FAS TE block -6, SMARCA2 act -8 and FXN GAA850 act 0.
O=C(Nc1ccc2c3c(cccc13)CC2)c1ccco1 was read as KLK7 zymogen act 0, FAS TE block -12, SMARCA2 act 4 and FXN GAA850 act 2.
`COc1ccc(N2CCN(C(=O)c3ccc(Cn4c(=S)[nH]c5ccc(N6CCOCC6)cc5c4=O)cc3)CC2)cc1` gave KLK7 zymogen act 1, FAS TE block 23, SMARCA2 act -2 and FXN GAA850 act 3.
`O=c1oc2c(O)c(O)cc3c(=O)oc4c(O)c(O)cc1c4c23` gave FAS TE block 84* and FXN GAA850 act 1.
For CCOC(=O)C1Oc2ccccc2C(c2ccc(OC)cc2)=C1C(=O)OC (centres undefined) the results were KLK7 zymogen act -1, FAS TE block 16, SMARCA2 act 2 and FXN GAA850 act 0.
Screening O=C(NCc1ccco1)c1cc2cc3ccc(Cl)cc3nc2o1 returned KLK7 zymogen act 1, FAS TE block 12, SMARCA2 act 4 and FXN GAA850 act 1.
For C[C@]12c3[nH]c4ccccc4c3CCN1C(=O)C(CC(=O)NCc1cccc(C(F)(F)F)c1)C[C@@H]2C(=O)N1CCOCC1 (some centres undefined) the results were KLK7 zymogen act 0, FAS TE block 2, SMARCA2 act 1 and FXN GAA850 act -3.
Screening C[C@]12C(=O)N(c3cccc(Cl)c3)C(=O)N1[C@H]1c3ccccc3OC[C@@H]1[C@H]2c1ccccc1 returned FAS TE block 76* and FXN GAA850 act -3.
For CC(=O)Nc1cccc(Oc2nc(-c3ccccn3)nc3ccccc23)c1 the results were KLK7 zymogen act 0, FAS TE block -2, SMARCA2 act 6 and FXN GAA850 act 1.
CCOC(=O)c1cnc(/N=C/N(C)C)s1 was read as KLK7 zymogen act 0, FAS TE block -5, SMARCA2 act 7.9* and FXN GAA850 act 2.
For COc1ccc(C2=NN(C(=O)CSc3nccn3C)C(c3ccco3)C2)cc1 (centres undefined) the results were KLK7 zymogen act 0, FAS TE block -5, SMARCA2 act 0 and FXN GAA850 act -1.
Screening COc1ccccc1[C@@H]1C(c2cccc(C)c2)=NN(c2ccccc2)[C@H]1C(=O)N1CCOC1=O returned KLK7 zymogen act -3, FAS TE block 74*, SMARCA2 act -1 and FXN GAA850 act 4.
Screening COc1ccc(S(=O)(=O)NCc2ccccn2)cc1NC(=O)c1ccccc1C returned KLK7 zymogen act 0, FAS TE block -5, SMARCA2 act -2 and FXN GAA850 act -1.
Cc1cc(C(C#N)c2ccc(Cl)cc2)c(Cl)cc1NC(=O)c1cc(I)cc(I)c1O (centres undefined) was read as KLK7 zymogen act 0, FAS TE block 57*, SMARCA2 act -4 and FXN GAA850 act 4.
`COc1ccccc1[C@@H]1C(c2ccc(F)cc2)=NN(c2ccccc2)[C@H]1C(=O)N1CCOC1=O` gave KLK7 zymogen act -4, FAS TE block 84*, SMARCA2 act -2 and FXN GAA850 act 6.
Screening CC(C)(C)n1cnc2cc(NC(=O)c3ccc(Cl)cc3)ccc21 returned KLK7 zymogen act 0, FAS TE block -5, SMARCA2 act 3 and FXN GAA850 act 4.
Screening CC(C)C(=O)N1CCC2(CC1)Oc1ccc(Cl)cc1C(=O)C21CC(c2ccccc2)=NO1 (centres undefined) returned KLK7 zymogen act 1, FAS TE block 57*, SMARCA2 act -1 and FXN GAA850 act -9.
CCNc1cccc2c1C(=O)N(C)C2=O was read as KLK7 zymogen act 0, FAS TE block -30, SMARCA2 act 7.8* and FXN GAA850 act 2.
For COc1ccc(N=Nc2ccc(O)c3ncccc23)cc1 the results were KLK7 zymogen act 0, FAS TE block 0, SMARCA2 act 5 and FXN GAA850 act 4.
O=C(CCl)c1cc2c3c(c1)CC(=O)N3CCC2 was read as KLK7 zymogen act 1, FAS TE block -2, SMARCA2 act -2 and FXN GAA850 act 8.6*.
`Oc1ccc(C2C=C(c3ccc(F)cc3)Nc3ncnn32)cc1` (centres undefined) gave KLK7 zymogen act 27*, FAS TE block 0, SMARCA2 act -3 and FXN GAA850 act -2.
`Cc1cccn2c(NC(=O)c3cccs3)c(-c3ccccc3)nc12` gave KLK7 zymogen act 0, FAS TE block -6, SMARCA2 act 7.9* and FXN GAA850 act 0.
For CC1CCCCN1CCCNC(=O)c1ccc2c(c1)NC(=O)CN2C (centres undefined) the results were KLK7 zymogen act -1, FAS TE block -13, SMARCA2 act 7.9* and FXN GAA850 act 2.
